Bioassay records deposited in PubChem BioAssay by several laboratories.
PGE2 EP2 inh: human EP2 receptor antagonists, primary screen, TR-FRET cAMP, C6 glioma cells; Prostaglandin E2 receptor EP2 subtype (Homo sapiens), P43116; AID 1422, 2008; actives 0.52% (n = 260,000); C6 glioma cells expressing human EP2; cells stimulated with saturating PGE2; inhibition, % at 25 µM;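 active = percent inhibition above 40 after rounding to a whole number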;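 also: rat C6 glioma host cells with rolipram phosphodiesterase inhibitor present; the protocol text gives 20 µM as final concentration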
Target sequence (P43116 whole entry, looked up): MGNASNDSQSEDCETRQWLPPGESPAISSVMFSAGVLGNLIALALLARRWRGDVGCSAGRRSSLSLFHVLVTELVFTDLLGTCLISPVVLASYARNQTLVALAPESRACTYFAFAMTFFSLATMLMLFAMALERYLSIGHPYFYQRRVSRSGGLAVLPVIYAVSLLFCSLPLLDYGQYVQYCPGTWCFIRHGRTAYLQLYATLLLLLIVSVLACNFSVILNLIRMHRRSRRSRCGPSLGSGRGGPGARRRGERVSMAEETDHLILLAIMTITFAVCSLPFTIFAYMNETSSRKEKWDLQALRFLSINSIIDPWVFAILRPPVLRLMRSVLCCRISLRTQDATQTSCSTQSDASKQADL
EP2 modulator: EP2 receptor modulators, cAMP readout, primary screen, cell-based, HTRF cAMP, PGE2 stimulation; Prostaglandin E2 receptor EP2 subtype (Homo sapiens), P43116; EP2-expressing cells, cAMP HTRF FRET, PGE2 co-stimulation; induction, % at 25 µM; actives 0.83% (n = 260,000); AID 940, 2007;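 active = compounds whose cAMP rise, as percent of the full-agonist control response, exceeds 60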;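 also: rat C6 glioma line stably carrying human EP2 under a CMV promoter; the protocol text gives 20 µM as final concentration; 100% = response of wells given 1 µM PGE2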
CHT inh: inhibitors of human choline transporter CHT; actives 0.86% (n = 310,000); CHT-expressing cells, membrane potential dye, choline response; hits give low values; High affinity choline transporter 1 (Homo sapiens), Q9GZV3; B-score at 10 µM;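 active = B-score over 3 SD under the library average, and starting fluorescence ratio not unusually high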;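 also: choline stimulus applied at its EC90 after an EC20 pre-addition; B-score computed on integrated fluorescence ratio after choline addition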
CHT PAM: CHT positive allosteric modulators, primary screen, cell-based, membrane potential dye, choline EC20 | B-score at 10 µM | CHT-expressing cells; hits give high values; LV-AA mutant CHT in HEK293 cells | actives 0.49% (n = 310,000) | High affinity choline transporter 1 (Homo sapiens), Q9GZV3;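 active = initial fluorescence not abnormally high and integrated response B-score, plate-corrected, over 3 SD above library mean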
EP2 cAMP induct: cAMP induction in EP2, EP4, beta2-AR and parental cells, confirmation, counter-screen for EP2 modulator project, cell-based, five parallel assays, C6 glioma, HEK293; shares compounds with EP2 modulator; cAMP HTRF induction; plus low (about EC15) PGE2 agonist; calls only at 20 µM (by protocol); actives 47% (n = 1,300);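 active = cAMP induction above 50% in the main assay while under 30% in all four parallel counter assays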;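 also: rat C6 glioma cells stably expressing human EP2 receptor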
* marks the source's active call; other numbers are inactive results; i = inactive; nt = no result shown; + = active, no number; ! = a repeat was not active. A selection: hits, their analogues and other compounds. The true share with any hit is near 2%.

SMILES | PGE2 EP2 inh | EP2 modulator | CHT inh | CHT PAM | EP2 cAMP induct
N#CN=C1SCCS1 | 13 | 66* | i | i | i
COC(=O)C1C(c2ccccc2)C(C(=O)OCc2ccco2)C1c1ccccc1 (stereo unspecified) | 8 | 68* | i | i | i
N=c1c2c(n(Cc3ccc(F)cc3)c3c1CCC3)CCCC2 | 8 | -4 | i | i | nt
CCOc1ccc(OCC)c(NC(=O)CN2CCN(c3cccc(C)c3)CC2)c1 | nt | 73* | i | i | +
Cc1cccc(CNc2ccc(C(CC(N)=O)NC(=O)c3ccccc3)cc2[N+](=O)[O-])c1 (stereo unspecified) | 19 | -21 | i | i | nt
Cc1ccccc1OCC(=O)Nc1ccccc1N1CCN(C(=O)C(C)C)CC1 | 8 | 30 | nt | nt | nt
CCc1nnc2n1N=C(c1ccc(-c3cc(Cl)ccc3Cl)o1)CS2 | 1 | 68* | i | i | +
CCOc1ccccc1NC(=O)c1ccccc1-c1nc(-c2ccccc2)no1 | 8 | 66* | i | i | i
Nc1ccccc1CCCC(=O)O | 12 | 107* | nt | nt | i
CC(c1nnnn1C(C)(C)C)N1CCN(c2cccc(C(F)(F)F)c2)CC1 (stereo unspecified) | 5 | 36 | nt | nt | nt
Cc1ccc(OCC(=O)NNC(=O)C2CCN(c3ncccn3)CC2)cc1 | 8 | 65*! | i | i | i
Cc1ccc(Cl)cc1NC(=S)N(Cc1ccco1)C(C)c1cccs1 (stereo unspecified) | 5 | 63* | i | i | i
O=C(O)c1nc2nc(Cl)c(Cl)nc2[nH]1 | 4 | 63*! | i | i | i
O=C(Nc1ccccc1N1CCCCC1)c1ccc(F)cc1 | 6 | 66* | i | i | +
O=C1C2CCCCC2C(=O)N1CCC(=O)N1CCCC1c1nc2ccccc2[nH]1 (stereo unspecified) | nt | 0 | nt | nt | nt
O=C(C[n+]1cccc2ccccc21)c1ccccc1 | 1 | 13 | i | i | nt
COc1ccc(CNC2(c3ccccc3OC)CCCC2)cc1CN1CCOCC1 | 5 | -2 | nt | nt | nt
COCCNC(=O)c1cc2c(=O)n(C)c3ccccc3c2n1C | 8 | -1 | i | i | nt
CCOc1ccc(OCC)c(NC(=O)CN2CCN(c3cccc(C)c3)C(C)C2)c1 (stereo unspecified) | nt | 58 | i | i | nt
Cc1ccc(C(=O)N2N=C(c3ccccc3)CC2(O)C(F)(F)F)o1 (stereo unspecified) | 7 | 70* | i | i | i
CCOC(=O)c1ccccc1NC(=O)C(C)Oc1ccccc1 (stereo unspecified) | 14 | 54 | i | i | +
Nc1ccc(SC(F)(F)F)cc1C(=O)c1ccccc1 | nt | 69* | i | i | i
CCOc1ccc(OCCC(=O)N(CC)CC(=O)Nc2ccccc2C(F)(F)F)cc1 | nt | nt | i | i | nt
CCC(C)(C)NC(=O)C(c1cccnc1)N(C(=O)Cn1nnc2ccccc21)c1ccccc1F (stereo unspecified) | 13 | -9 | nt | nt | nt
O=C(COC(=O)c1ccccc1)NCc1ccco1 | 10 | -4 | i | i | nt
SMILES | PGE2 EP2 inh | EP2 modulator | CHT inh | CHT PAM | EP2 cAMP induct
COc1ccc(NC(=O)CSc2nc3c(C)c(C)ccc3cc2C#N)c(OC)c1 | 15 | -3 | nt | nt | nt
COc1ccc(CCNC(=O)C(=O)NCc2ccc3c(c2)OCO3)cc1OC | 7 | -60 | nt | nt | nt
CCOC(=O)C1CCN(c2ncnc3c2[nH]c2cccc(OC)c23)CC1 | 2 | -32 | i | i | nt
O=C1C(Cl)=C(Nc2ccc(O)cc2)C(=O)c2ccccc21 | 26 | -39 | i | i | nt
O=C(Cn1nc2c3ccccc3nc(C3CC3)n2c1=O)NCc1ccccc1F | nt | -3 | nt | nt | nt
CC1Cc2ccccc2N1C(=O)CSc1nnc(Cc2ccccc2)n1CCc1ccccc1 (stereo unspecified) | nt | 66* | nt | nt | i
CC(OC(=O)c1oc2ccccc2c1COc1ccccc1)C(=O)NC(N)=O (stereo unspecified) | 5 | 70* | i | i | i
CCCOC(=O)c1cc(-c2ccc(/C=C3\SC(=S)NC3=O)o2)ccc1Cl | 9 | -32 | nt | nt | nt
CCOc1ccccc1Cn1c(=O)sc2ccccc21 | 4 | 83* | i | i | +
C/C(=N\NC(=O)NC1CCCCC1)C1CCCCC1 | 10 | 71* | i | i | i
C=CCOc1ccc2c(c1)C(=NO)c1cc(OCC=C)ccc1-2 | 8 | 83* | i | i | +
O=C(CSc1nnc(-c2ccncc2)n1C1CCCCC1)Nc1cccc2ccccc12 | 18 | -41 | nt | nt | nt
Cc1[nH]n(-c2ccc([N+](=O)[O-])cc2)c(=O)c1C=NCCc1ccc(S(N)(=O)=O)cc1 | 4 | -42 | i | i | nt
Cc1c(N2C(=O)/C(=C/c3ccccc3)SC2=S)c(=O)n(-c2ccccc2)n1C | 12 | 25 | i | i | nt
CN1C(=O)/C(=C/c2ccc(OCc3ccc(F)cc3)cc2)N(C)C1=S | nt | nt | i | i | nt
CCOC(=O)c1c(NC(=O)CSC(=S)N(C)C)sc(C)c1C | 9 | 66* | i | i | +
CC(C)c1ccc(OCC(=O)Nc2ccc(NC(=O)c3ccco3)c(Cl)c2)cc1 | 9 | 1 | nt | nt | nt
CCOP(=O)(OCC)c1nc(-c2cccc3ccccc23)oc1N1CCCCC1 | 7 | 69* | i | i | +
Cc1cc2nnc(SCCCCN3C(=O)c4ccccc4C3=O)n2c2ccccc12 | 9 | -12 | nt | nt | nt
COc1ccc(C2(O)CCN(CC(O)c3ccc(C)c(C)c3)CC2)cc1 (stereo unspecified) | 10 | -39 | nt | nt | nt
CCc1ccccc1NC1c2ccccc2C(=O)N1c1cc(C)ccn1 (stereo unspecified) | 9 | 81* | i | i | i
O=C(Cc1c(F)cccc1Cl)Nc1ccccc1N1CCCCC1 | 5 | 75* | i | i | +
COc1ccc(OC)c(NC(=O)CSc2nnc3c(n2)[nH]c2ccc(F)cc23)c1 | 2 | -37 | nt | nt | nt
CCn1c2ccc(F)cc2c2nc3ccccc3nc21 | 6 | 40 | i | i | i
O=C(NCc1ccco1)c1ccc(=O)[nH]n1 | 13 | 67* | i | i | i
COC(=O)C[C@H]1C(C)(C)C(=O)[C@@H]2CC3C4=CC(=O)O[C@@H](c5ccoc5)[C@]4(C)CCC3C1(C)C2=O (stereo partly specified) | 10 | 23 | nt | nt | nt
CCOc1ccc(C(=O)Nc2ccc(S(=O)(=O)N3CCCCC3)cc2)cc1OCC | 7 | 20 | nt | nt | nt
